Screens from PubChem.
D2 ag-1: activates the human D2 dopamine receptor; DiscoveRx PathHunter D2 beta-arrestin, luminescence, 90 min; 100% = 57 uM dopamine signal; activation, % (concentration not given with the values); 360,000 compounds, 0.084% hits; AID 624465; in the data active = activation above about 40%; inconclusive = between about 15% and that limit
Target sequence (P14416 whole entry, looked up): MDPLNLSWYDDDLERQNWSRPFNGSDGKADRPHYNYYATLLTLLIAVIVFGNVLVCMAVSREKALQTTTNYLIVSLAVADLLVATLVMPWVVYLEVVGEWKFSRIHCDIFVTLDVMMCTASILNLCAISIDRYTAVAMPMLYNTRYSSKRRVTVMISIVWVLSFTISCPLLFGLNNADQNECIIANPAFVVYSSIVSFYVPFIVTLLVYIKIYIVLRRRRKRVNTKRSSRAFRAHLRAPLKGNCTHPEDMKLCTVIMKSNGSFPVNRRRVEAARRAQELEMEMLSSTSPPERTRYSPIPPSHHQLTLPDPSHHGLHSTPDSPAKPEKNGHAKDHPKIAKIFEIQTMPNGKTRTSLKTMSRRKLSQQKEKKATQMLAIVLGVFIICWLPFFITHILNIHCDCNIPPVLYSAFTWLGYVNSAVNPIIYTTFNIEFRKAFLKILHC
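DiscoveRx PathHunter D2 beta-arrestin cells (2,100/well) attached overnight, then compound-stimulated 90 min at 37 C in HBSS/10 mM HEPES/0.1% Tween-20 buffer; beta-galactosidase complementation read by luminescence after 1 h at ambient temperature. Dopamine 57 uM final (EC100) as control.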
D2 antag: antagonists of human D2 dopamine receptor | P14416 | inhibition, % at 10 µM | 340,000 compounds, 2% hits | HEK293 TREx D2 cells, calcium flux, dopamine EC80; in the data active = inhibition above about 30%; inactive = below that, where a call was filed
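Cells plated overnight at 30 C with tetracycline; no-wash calcium dye, 30–90 min RT; 10 s baseline; compound pinned; 180 s read; EC80 dopamine added; another 180 s read.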
D2 ag-2: activates the human D2 dopamine receptor; P14416; HEK293 T-REx D2 cells, calcium flux agonist mode; activation, % at 2 µM; 340,000 compounds, 0.53% hits; AID 485358;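 active = activation over 3 SD above normal in the single-dose calcium agonist read, cut at about 30% in these data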
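Agonism is scored from calcium flux in a force-coupled, inducible HEK293 cell line expressing D2, read kinetically for 180 s after compound addition against dopamine controls.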
D2 PAM-1: human D2 receptor positive allosteric modulation | P14416 | DiscoveRx D2 beta-arrestin cells, luminescence, 90 min; 100% = 57 uM dopamine signal | potentiation, % (no concentration beside the values) | 360,000 compounds, 0.23% hits; in the data active = potentiation above about 50%; inconclusive = mostly about 30% to 49%
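D2 cells co-treated with compound plus 50 nM dopamine (EC20) for 90 min at 37 deg C to detect potentiation. Beta-arrestin recruitment was read as enzyme-fragment luminescence after 1 h at ambient temperature. Full response was set by 57 uM dopamine.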
D2 PAM-2: positive allosteric modulators of human D2 dopamine receptor | HEK293 T-REx D2, calcium flux, EC20 dopamine potentiation | P14416 | potentiation, % at 10 µM | AID 485347 | 340,000 compounds, 0.34% hits;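 active = potentiation over 3 SD above the plate norm, cut at about 30% in these data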
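Potentiation of an EC20 dopamine calcium response measured kinetically over 180 s, after a preceding 180 s compound-only read flagging agonists. Cells: inducible Hek293 Trex D2 line, 4000/well, cultured overnight at 30 C before dye loading.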
Each line names hits and unclear results; the compound was inactive in the other large screens. This is a sample that favours compounds with a hit; in the whole collection about 2.4% have one here.

Cc1nc(SCC(=O)Nc2ccc(F)cc2)c(C#N)c(C)c1CC(=O)c1ccc(Br)cc1	D2 antag 44.1
Cc1cc(CN2CCN(c3ccccc3F)CC2)cs1	none (no result: D2 ag-1, D2 antag, D2 ag-2, D2 PAM-1)
COC(=O)c1ccc(CN2CCCCC2)cc1	D2 antag 35
COc1ccc(C(=O)N2CCN(S(=O)(=O)c3ccc(F)cc3)CC2)cc1OC	D2 antag 39
Cn1c(Cl)c(/C=N/OC(=O)c2ccc(Cl)cc2)c2ccccc21	D2 antag 56.1
Clc1ccccc1N1CCN(Cc2ccc(Br)o2)CC1	none (no result: D2 antag, D2 ag-2, D2 PAM-2)
C=CCN(C)CC/C=C1\c2ccccc2CSc2ccccc21	D2 antag 68.5
Cc1ccccc1OCc1nc(-c2ccc(NC(=O)c3ccco3)cc2)no1	D2 PAM-2 43
Cc1cc(C)nc(N2CCCC(C(=O)Nc3nnc(C(C)(C)C)s3)C2)n1 (stereo unspecified)	D2 antag 47.9
COC(=O)c1ccccc1NC(=O)c1cnn2c(C(F)F)cc(C3CC3)nc12	D2 PAM-2 33
O=C(c1cc2c(s1)-c1ccccc1OC2)N1CCc2ccccc2C1	D2 antag 33
CCOc1ccc(N2C(=O)CC(NC3CCCCNC3=O)C2=O)cc1 (stereo unspecified)	D2 antag 45
COc1ccc2c(c1)Sc1ccccc1N2CCN(C)C	D2 antag 40 (no result: D2 PAM-2)
CCc1ccc(NC(=O)CSC2=Nc3ccccc3C3=NC(CCC(=O)NCc4ccccc4OC)C(=O)N23)cc1 (stereo unspecified)	none (no result: D2 ag-1, D2 antag, D2 PAM-1)
Cc1cccc(CS(=O)(=O)CC2Nc3ccc(C(=O)NCc4ccccc4)cc3NC2=O)c1 (stereo unspecified)	none (no result: D2 ag-1, D2 antag, D2 PAM-1, D2 PAM-2)
CN1CCN(C(c2ccccn2)c2cc(Cl)c3cccnc3c2O)CC1 (stereo unspecified)	none
COc1ccc(N(CC(=O)Nc2cc(Cl)ccc2OC)C2=NC3CS(=O)(=O)CC3S2)cc1 (stereo unspecified)	none
COc1cccc(C(=O)NC2CC3CCCC(C2)N3Cc2ccc(C)cc2)c1 (stereo unspecified)	D2 antag 77
NC(=O)C1CCN(C(=O)NC2CC(=O)N(c3ccc4c(c3)OCCO4)C2)CC1 (stereo unspecified)	D2 antag 45.6
O=C(NCCN1CCOCC1)c1ccc([N+](=O)[O-])cc1[N+](=O)[O-]	D2 antag 43, D2 PAM-1 50
CCOC(=O)c1c(-c2ccccc2)csc1NC(=O)c1cc(-c2cccc(OC)c2)on1	none (no result: D2 ag-1, D2 antag, D2 ag-2, D2 PAM-1)
COc1cc(NC(=O)COC(=O)Cc2ccsc2)cc(OC)c1	D2 antag 31
FC(F)Oc1ccc(N=C2SCC3CCCCN23)cc1 (stereo unspecified)	D2 PAM-2 36
CC(Sc1nnc(-c2ccccc2F)n1C1CC1)C(=O)N1CCCC1 (stereo unspecified)	none
CNC(=O)C1CCC(Cn2c(=O)c3sccc3n(CC(=O)N3CCCC3)c2=O)CC1 (stereo unspecified)	none (no result: D2 ag-1, D2 antag, D2 PAM-1)
CCCOc1ccc(N2C(=O)CC(NNC(=O)c3ccc(COc4ccccc4)o3)C2=O)cc1 (stereo unspecified)	none
COc1cc(CN(C(=O)COc2ccc(Cl)cc2)c2ccccn2)cc(OC)c1OC	none (no result: D2 ag-1, D2 antag, D2 PAM-1)
Cc1ccc(-n2nc3c(N4CCC(C(=O)NC(C)c5ccccc5)CC4)nnc(C)c3c2C)cc1 (stereo unspecified)	none (no result: D2 ag-1, D2 antag, D2 PAM-1)
Cc1nc2scc(C)n2c(=O)c1S(=O)(=O)N1CCN(c2ccccc2)CC1	D2 antag 32
Cc1ccc(C)c(NC(=O)Cn2c(=O)n(Cc3ccc4c(c3)OCO4)c(=O)c3oc4ccccc4c32)c1	none (no result: D2 ag-1, D2 antag, D2 PAM-1)
COc1cccc(N2CCN(C(=O)Cn3cnc4onc(-c5ccc(F)cc5)c4c3=O)CC2)c1	none (no result: D2 ag-1, D2 antag, D2 PAM-1)
CN1CCN(c2nc3c(c(=O)n(C)c(=O)n3C)n2Cc2ccc(Cl)cc2)CC1	none
Cc1ccc(NC(=O)CN(C)S(=O)(=O)c2ccc3c(c2)n(C)c(=O)c(=O)n3C)c(C)c1	none
Cc1ccc(NC(=O)CN2C(=O)CCn3nc(-c4cccn4C)cc32)c(Cl)c1	none (no result: D2 ag-1, D2 antag, D2 PAM-1)
O=C(CN1CCN(Cc2ccccc2Cl)C1=O)NC1CCCCCCC1	D2 antag 31.0
CCC1(c2ccc(F)cc2)NC(=O)N(CC(=O)N2CCOCC2)C1=O (stereo unspecified)	none
CC1CN(S(=O)(=O)c2ccc(F)cc2)C(C)N1C(=O)N1CCOCC1 (stereo unspecified)	D2 antag 32
NS(=O)(=O)c1ccc(CCNC(=O)Cn2c(-c3cccs3)cc3ccccc32)cc1	none (no result: D2 ag-1, D2 antag, D2 PAM-1)
